Among all 5,500 compounds or so, about 2,000 (36%) were called active. Not shown: some 18% with an inconclusive outcome. Rule as the data show it: active = normalized growth mostly below about 0.91 (no sharp cut-off); inconclusive = no clear call, values can overlap the other calls; inactive = mostly above about 0.92. This is one part of the list.
Assay: chemical genetic growth profiling, strain panel (AID 1159580);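 also: tested at 20 µM; growth read once vehicle control cultures reached saturation at 30 °C; 1 = growth at the plate median or of vehicle wells; lower values mean less growth of the strain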
Settings: S. cerevisiae deletion strains, growth OD
[1] = locus YHR030C, strain SLT2, stronger effect = lower value
[2] = locus YHR079C, strain IRE1, stronger effect = lower value
[3] = locus YJL095W, strain BCK1, stronger effect = lower value
[4] = locus YJR066W, strain TOR1, stronger effect = lower value
[5] = locus YLR113W, strain HOG1, stronger effect = lower value
[6] = locus YNL183C, strain NPR1, stronger effect = lower value
[7] = locus YOR231W, strain MKK1, stronger effect = lower value
[8] = locus YPL256C, strain CLN2, stronger effect = lower value

Measured: normalized growth

NC(=O)c1cccnc1
inactive: locus YAL021C, strain ccr4, stronger effect = lower value 0.969 | locus YAL026C, strain drs2, stronger effect = lower value 0.979 | locus YAL030W, strain snc1, stronger effect = lower value 0.958 | locus YBL061C, strain skt5, stronger effect = lower value 0.971 | locus YBR009C, strain hhf1, stronger effect = lower value 0.974 | locus YBR023C, strain chs3, stronger effect = lower value 0.98 | locus YBR171W, strain sec66, stronger effect = lower value 0.968 | locus YBR231C, strain swc5, stronger effect = lower value 0.995 | locus YBR279W, strain paf1, stronger effect = lower value 0.991 | locus YCL011C, strain gbp2, stronger effect = lower value 0.979 | locus YCL016C, strain dcc1, stronger effect = lower value 0.978 | locus YCL061C, strain MRC1, stronger effect = lower value 0.986 | locus YCL069W, strain vba3, stronger effect = lower value 0.986 | locus YCR088W, strain abp1, stronger effect = lower value 0.97 | locus YDL005C, strain med2, stronger effect = lower value 0.966 | locus YDL040C, strain nat1, stronger effect = lower value 0.992 | locus YDR001C, strain nth1, stronger effect = lower value 0.972 | locus YDR069C, strain doa4, stronger effect = lower value 0.972 | locus YDR137W, strain rgp1, stronger effect = lower value 0.994 | locus YDR159W, strain sac3, stronger effect = lower value 0.97 | locus YDR195W, strain ref2 0.996 | locus YDR297W, strain sur2, stronger effect = lower value 0.975 | locus YDR334W, strain swr1, stronger effect = lower value 0.928 | locus YDR335W, strain msn5, stronger effect = lower value 0.975 | locus YDR392W, strain spt3, stronger effect = lower value 0.985 | locus YEL003W, strain gim4, stronger effect = lower value 0.975 | locus YEL037C, strain rad23, stronger effect = lower value 0.987 | locus YEL061C, strain CIN8 (second series), stronger effect = lower value 0.983 | locus YER015W, strain faa2, stronger effect = lower value 0.992 | locus YER016W, strain bim1, stronger effect = lower value 0.981 | locus YER111C, strain swi4, stronger effect = lower value 0.985 | locus YER155C, strain BEM2 (second series), stronger effect = lower value 0.98 | locus YFR010W, strain ubp6, stronger effect = lower value 0.971 | locus YGL167C, strain pmr1, stronger effect = lower value 0.984 | locus YGL173C, strain kem1, stronger effect = lower value 0.957 | locus YGL227W, strain vid30, stronger effect = lower value 0.959 | locus YGL240W, strain doc1, stronger effect = lower value 0.963 | locus YGL253W, strain hxk2, stronger effect = lower value 0.998 | locus YHR013C, strain ard1, stronger effect = lower value 0.972 | locus YHR027C, strain rpn1, stronger effect = lower value 0.959 | [1] 0.971 | [2] 0.961 | locus YHR142W, strain chs7, stronger effect = lower value 0.976 | locus YJL092W, strain hpr5, stronger effect = lower value 0.982 | locus YJL095W, strain BCK1 (second series), stronger effect = lower value 0.979 | [3] 0.974 | locus YJL115W, strain asf1, stronger effect = lower value 0.96 | locus YJL129C, strain trk1, stronger effect = lower value 0.996 | locus YJL154C, strain vps35, stronger effect = lower value 0.964 | locus YJL164C, strain tpk1, stronger effect = lower value 0.992 | locus YJL166W, strain qcr8, stronger effect = lower value 0.978 | locus YJL187C, strain SWE1, stronger effect = lower value 0.982 | [4] 0.928 | locus YKL160W, strain elf1, stronger effect = lower value 0.991 | locus YKR026C, strain gcn3, stronger effect = lower value 0.976 | locus YKR091W, strain srl3, stronger effect = lower value 0.986 | locus YLL001W, strain dnm1, stronger effect = lower value 0.991 | locus YLL026W, stronger effect = lower value 0.951 | locus YLL041C, strain sdh2, stronger effect = lower value 0.982 | locus YLR027C, strain aat2, stronger effect = lower value 0.948 | [5] 0.973 | locus YLR221C, strain rsa3, stronger effect = lower value 0.974 | locus YLR258W, strain gsy2, stronger effect = lower value 0.984 | locus YLR262C, strain YPT6 (second series), stronger effect = lower value 0.965 | locus YLR320W, strain mms22, stronger effect = lower value 1 | locus YLR342W, strain FKS1, stronger effect = lower value 0.983 | locus YLR357W, strain rsc2, stronger effect = lower value 0.979 | locus YLR370C, strain arc18, stronger effect = lower value 0.986 | locus YLR384C, strain iki3, stronger effect = lower value 0.987 | locus YML120C, strain ndi1, stronger effect = lower value 0.982 | locus YMR058W, strain fet3, stronger effect = lower value 0.979 | locus YMR125W, strain sto1, stronger effect = lower value 0.963 | locus YMR129W, stronger effect = lower value 0.99 | locus YMR205C, strain PFK2, stronger effect = lower value 0.962 | locus YMR231W, strain pep5, stronger effect = lower value 0.978 | locus YNL071W, strain lat1, stronger effect = lower value 0.975 | [6] 0.949 | locus YNL209W, strain ssb2, stronger effect = lower value 0.979 | locus YNL248C, strain rpa49, stronger effect = lower value 0.973 | locus YNL322C, strain KRE1 (second series), stronger effect = lower value 0.98 | locus YNR049C, strain mso1, stronger effect = lower value 0.966 | locus YOR001W, strain rrp6, stronger effect = lower value 0.983 | locus YOR070C, strain gyp1, stronger effect = lower value 0.983 | locus YOR080W, strain dia2, stronger effect = lower value 0.978 | locus YOR083W, strain WHI5, stronger effect = lower value 0.986 | locus YOR106W, strain vam3, stronger effect = lower value 0.986 | [7] 0.975 | locus YOR265W, strain rbl2, stronger effect = lower value 0.983 | locus YOR270C, strain vph1, stronger effect = lower value 0.978 | locus YOR290C, strain snf2, stronger effect = lower value 0.996 | locus YPL051W, strain arl3, stronger effect = lower value 0.999 | locus YPL078C, strain atp4, stronger effect = lower value 0.98 | locus YPL106C, strain sse1, stronger effect = lower value 0.927 | locus YPL240C, strain hsp82, stronger effect = lower value 0.978 | [8] 0.992

NC(=O)c1ccccc1
inactive: locus YAL040C, strain CLN3, stronger effect = lower value 0.923 | locus YCL061C, strain MRC1 (second series), stronger effect = lower value 1.01 | locus YER002W, strain NOP16, stronger effect = lower value 0.988 | locus YGR078C, strain PAC10, stronger effect = lower value 0.997 | locus YGR229C, strain SMI1, stronger effect = lower value 1.04 | locus YNL153C, strain GIM3, stronger effect = lower value 1.01 | locus YNL175C, strain NOP13, stronger effect = lower value 0.972 | locus YNL197C, strain WHI3, stronger effect = lower value 0.979 | locus YNL224C, strain SQS1, stronger effect = lower value 0.997 | locus YOR083W, strain WHI5 (second series), stronger effect = lower value 0.952

O=C(NOC(=O)c1ccccc1)c1ccccc1
active: locus YAR019C, strain CDC15, stronger effect = lower value 0.0906 | locus YBL105C, strain PKC1, stronger effect = lower value 0.0874 | locus YBR135W, strain CKS1, stronger effect = lower value 0.0902 | locus YBR136W, strain MEC1, stronger effect = lower value 0.0871 | locus YBR160W, strain CDC28, stronger effect = lower value 0.091 | locus YDL017W, strain CDC7, stronger effect = lower value 0.0875 | locus YDL028C, strain MPS1, stronger effect = lower value 0.0868 | locus YDL101C, strain DUN1, stronger effect = lower value 0.102 | locus YDL108W, strain KIN28, stronger effect = lower value 0.0859 | locus YDL132W, strain cdc53, stronger effect = lower value 0.0913 | locus YDL214C, strain PRR2, stronger effect = lower value 0.0898 | locus YDR052C, strain DBF4, stronger effect = lower value 0.0867 | locus YDR054C, strain cdc34, stronger effect = lower value 0.0943 | locus YDR226W, strain ADK1, stronger effect = lower value 0.0848 | locus YDR477W, strain SNF1, stronger effect = lower value 0.0987 | locus YER123W, strain YCK3, stronger effect = lower value 0.0956 | locus YER133W, strain GLC7, stronger effect = lower value 0.0938 | locus YFL009W, strain cdc4, stronger effect = lower value 0.093 | locus YFL029C, strain CAK1, stronger effect = lower value 0.089 | locus YFR003C, strain YPI1, stronger effect = lower value 0.0861 | locus YFR019W, strain FAB1, stronger effect = lower value 0.101 | locus YFR028C, strain CDC14, stronger effect = lower value 0.0859 | locus YGR040W, strain KSS1, stronger effect = lower value 0.103 | locus YGR052W, strain FMP48, stronger effect = lower value 0.111 | locus YGR092W, strain DBF2, stronger effect = lower value 0.104 | [1] 0.114 | [2] 0.112 | locus YHR082C, strain KSP1, stronger effect = lower value 0.153 | locus YHR205W, strain SCH9, stronger effect = lower value -0.00347 | locus YIL147C, strain SLN1, stronger effect = lower value 0.0859 | [3] 0.107 | locus YJL128C, strain PBS2, stronger effect = lower value 0.097 | locus YJL157C, strain FAR1, stronger effect = lower value 0.0897 | locus YJR016C, strain ILV3, stronger effect = lower value 0.0894 | locus YJR066W, strain TOR1 (second series), stronger effect = lower value 0.0928 | [4] 0.133 | locus YKL048C, strain ELM1, stronger effect = lower value 0.111 | locus YKL067W, strain YNK1, stronger effect = lower value 0.0892 | locus YKL101W, strain HSL1, stronger effect = lower value 0.103 | locus YKL193C, strain SDS22, stronger effect = lower value 0.0889 | locus YKL203C, strain TOR2, stronger effect = lower value 0.097 | [5] 0.138 | locus YLR133W, strain CKI1, stronger effect = lower value 0.0893 | locus YLR403W, strain SFP1, stronger effect = lower value 0.00282 | locus YML070W, strain DAK1, stronger effect = lower value 0.109 | locus YMR001C, strain CDC5, stronger effect = lower value 0.0891 | locus YMR205C, strain PFK2 (second series), stronger effect = lower value 0.0877 | locus YMR277W, strain FCP1, stronger effect = lower value 0.0919 | locus YNL006W, strain LST8, stronger effect = lower value 0.0825 | locus YNL020C, strain ARK1, stronger effect = lower value 0.0971 | locus YNL161W, strain CBK1, stronger effect = lower value 0.0976 | [6] 0.109 | locus YNL207W, strain RIO2, stronger effect = lower value 0.0878 | locus YNL222W, strain SSU72, stronger effect = lower value 0.0863 | locus YNL307C, strain MCK1 (second series), stronger effect = lower value 0.112 | locus YOL078W, strain AVO1, stronger effect = lower value 0.0891 | locus YOL136C, strain PFK27, stronger effect = lower value 0.0994 | locus YOR061W, strain CKA2, stronger effect = lower value 0.0894 | locus YOR119C, strain RIO1, stronger effect = lower value 0.108 | [7] 0.111 | locus YOR329C, strain SCD5, stronger effect = lower value 0.0866 | locus YPL031C, strain PHO85, stronger effect = lower value 0.102 | locus YPL153C, strain RAD53, stronger effect = lower value 0.0967 | locus YPL204W, strain HRR25, stronger effect = lower value 0.1 | locus YPL209C, strain IPL1, stronger effect = lower value 0.0841 | [8] 0.167 | locus YPR025C, strain CCL1, stronger effect = lower value 0.091 | locus YPR106W, strain ISR1, stronger effect = lower value 0.0869 | locus YPR111W, strain DBF20, stronger effect = lower value 0.09 | strain NNK1, stronger effect = lower value 0.0922 | strain TSCII, stronger effect = lower value 0.0892

From PubChem BioAssay AID1159580 (chemical genetic matrix, 2015)
